Only a selection was taken, and hits are over-represented in it overall.
PglD inh: C. jejuni PglD acetyltransferase inhibitors, primary screen, biochemical, DTNB colorimetric, single point; purified PglD enzyme, DTNB colorimetric CoA detection; inhibition, % at 12.5 µM; actives 0.098% (n = 360,000); AID 602405, 2012; in the data active = inhibition above about 16%, passing the limit was not always enough; inconclusive = no clear call, values can overlap the other calls
ALR inh: inhibitors of human ALR sulfhydryl oxidase, primary screen, biochemical, H2O2 detection, HRP-luminol luminescence, single point | FAD-linked sulfhydryl oxidase ALR (Homo sapiens), P55789 | purified ALR, DTT oxidation | inhibition, % (test concentration not listed) | actives 3.8% (n = 290,000) | AID 485317, 2010;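 active = mean replicate inhibition above about 79%, with every replicate also reaching it, limit read from the data; inconclusive = only one of the two criteria met; inactive = mean below limit and not every replicate reaching it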
ERp5 block: inhibitors of ERp5-driven insulin aggregation, primary screen, biochemical, turbidity, absorbance 650 nm, single point; Protein disulfide-isomerase A6 (Homo sapiens), Q15084; 90 min; inhibition, % at 9.99 µM; actives 0.05% (n = 350,000); AID 651711, 2012;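 active = mean replicate inhibition above about 25%, with every replicate also reaching it, limit read from the data, passing the limit was not always enough; inconclusive = only one of those two criteria met; inactive = neither criterion met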
Target sequence (Q15084 whole entry, looked up): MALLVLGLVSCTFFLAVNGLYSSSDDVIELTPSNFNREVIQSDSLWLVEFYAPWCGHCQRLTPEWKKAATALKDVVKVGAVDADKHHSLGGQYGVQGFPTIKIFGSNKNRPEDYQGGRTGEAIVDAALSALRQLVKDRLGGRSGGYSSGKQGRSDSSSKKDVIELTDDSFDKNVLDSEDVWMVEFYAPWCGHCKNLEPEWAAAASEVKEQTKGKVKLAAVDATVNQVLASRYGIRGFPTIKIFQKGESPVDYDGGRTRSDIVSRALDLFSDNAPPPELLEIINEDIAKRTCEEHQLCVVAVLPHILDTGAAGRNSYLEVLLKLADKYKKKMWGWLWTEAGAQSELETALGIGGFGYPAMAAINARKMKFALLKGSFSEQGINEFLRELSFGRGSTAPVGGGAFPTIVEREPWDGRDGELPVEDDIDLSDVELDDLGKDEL
ARNT TACC3 PPI: disruptors of ARNT/TACC3 protein interaction, primary screen, biochemical, AlphaScreen, single concentration | Transforming acidic coiled-coil-containing protein 3 (Homo sapiens), Q9Y6A5 | AlphaScreen His-ARNT PAS-B/GST-TACC3 binding, luminescence; TACC3 fragment carries E629A point mutation | inhibition, % at 9.99 µM | actives 0.66% (n = 390,000) | AID 623870, 2012;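 active = mean inhibition of replicates at least 50% and at least half of replicates each reaching 50%; inconclusive = half or more replicates reach 50% but mean below 50%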;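 also: 0% = complete ARNT plus TACC3 wells and 100% = ARNT alone without TACC3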
PDI turbidity: inhibitors of human PDI, primary screen, biochemical, turbidity, single point, plate reader. AID 588391, 2011. inhibition, % at 10 µM. PDI insulin aggregation turbidity, A650, 90 min. actives 0.052% (n = 350,000). Protein disulfide-isomerase (Homo sapiens), P07237;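 active = mean inhibition across replicates of 30% or more, whatever share of single replicates reach that level; inconclusive = mean inhibition below 30% while every single replicate reaches 30%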
CendR NRP1 mod: modulators of CendR peptide binding to NRP-1, primary screen, biochemical, fluorescence polarization, uHTS. FAM-RPARPAR peptide binding to NRP-1. inhibition, % at 25 µM. actives 0.85% (n = 360,000). AID 602438, 2012;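 active = inhibition or corrected inhibition above about 18%, plus a signal ratio from 0.5 to 1.5, limit read from the data, passing the limit was not always enough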
Numbers without * were called inactive.

For O=C(Cc1ccccc1)NCC(=O)N1CCN(c2ccccc2)CC1 the results were PglD inh -1, ALR inh 66, ERp5 block 11, ARNT TACC3 PPI -8, PDI turbidity -5 and CendR NRP1 mod 27*.
`CCN(CC)CCCn1c2c(c(SCC(=O)Nc3cc(C)cc(C)c3)nc1=O)CCC2` gave PglD inh 9, ERp5 block -1, PDI turbidity 0 and CendR NRP1 mod 3.
For O=C(N/N=C/C(Br)=C/c1ccccc1)C(O)c1ccccc1 (centres undefined) the results were PglD inh 2, ALR inh -5, ERp5 block 6, ARNT TACC3 PPI 18, PDI turbidity 5 and CendR NRP1 mod -8.
`CCCN(C)C[C@@H]1Oc2cc(C#CC(C)(C)O)ccc2S(=O)(=O)N([C@@H](C)CO)C[C@@H]1C` gave PglD inh 0, ERp5 block 0 and ARNT TACC3 PPI -2.
For O=C(NNC(=S)Nc1ccc(Br)cc1)c1ccccc1Br the results were PglD inh 5, ALR inh 99*, ERp5 block -2, ARNT TACC3 PPI 2, PDI turbidity -7 and CendR NRP1 mod 8.
`CNC[C@@H]1Oc2c(NS(=O)(=O)c3cn(C)cn3)cccc2C(=O)N([C@@H](C)CO)C[C@@H]1C` gave PglD inh 0, ERp5 block -11 and ARNT TACC3 PPI -17.
Cc1ccc(S(=O)(=O)Nc2ccc3c(c2)C(=O)N([C@@H](C)CO)C[C@@H](C)[C@@H](CN(C)C)O3)cc1 was read as PglD inh 3, ERp5 block 3 and ARNT TACC3 PPI -6.
Screening N#C[C@H]1[C@@H](c2ccccc2-c2ccccc2)[C@@H](CO)N1C(=O)NC1CCCC1 returned ERp5 block 5.
Cc1cc(N)ccc1NC(=O)c1ccccc1 was read as PglD inh -5, ALR inh 98*, ARNT TACC3 PPI 0, PDI turbidity 5 and CendR NRP1 mod 7.
Screening CCn1c2ccccc2c2cc(NC(=O)C(=O)N3CCOCC3)ccc21 returned PglD inh -5, ALR inh 91*, ERp5 block 0, ARNT TACC3 PPI -3, PDI turbidity 10 and CendR NRP1 mod -11.
`COc1ccc(NC(=O)c2ccc(OC)c(S(=O)(=O)N3CCCCC3C)c2)cn1` (centres undefined) gave PglD inh -1, ALR inh -57, ERp5 block 0, ARNT TACC3 PPI 18, PDI turbidity 4 and CendR NRP1 mod 27*.
CCN(CC)C(=O)CSC1=N/C(=C/c2ccco2)C(=O)N1c1ccc(OC)c(Cl)c1 was read as PglD inh 0, ALR inh 98*, ERp5 block -3, ARNT TACC3 PPI 2, PDI turbidity 1 and CendR NRP1 mod -29.
`CCOc1ccc(CCNC(=O)C(O)c2ccccc2)cc1` (centres undefined) gave PglD inh 1, ALR inh 99*, ARNT TACC3 PPI -4, PDI turbidity -8 and CendR NRP1 mod -5.
For Nc1nc(-c2ccccc2)[nH]c(=O)c1N=O the results were PglD inh 7, ERp5 block 6, ARNT TACC3 PPI 37, PDI turbidity 3 and CendR NRP1 mod -7.
C[C@@H]1CCCCO[C@@H](CN(C)S(=O)(=O)c2cccs2)[C@H](C)CN([C@H](C)CO)C(=O)c2cc(NC(=O)Nc3cccc4ccccc34)ccc2O1 was read as PglD inh 3 and ARNT TACC3 PPI -18.
`CCOc1ccc(-n2ccnc(SCC(=O)Nc3ccc(CC)cc3)c2=O)cc1` gave PglD inh -2, ALR inh 99*, ERp5 block 5, ARNT TACC3 PPI 8, PDI turbidity -3 and CendR NRP1 mod 5.
Screening COc1cc(/C=C(\C#N)C(=O)Nc2cccc(C(=O)O)c2)ccc1OCc1ccc(F)cc1 returned PglD inh 0, ALR inh 7, ERp5 block -2, ARNT TACC3 PPI 12, PDI turbidity 3 and CendR NRP1 mod -29.
`O=C(Cc1ccccc1)N1CC(=O)N2[C@H](C1)[C@@H](c1ccc(-c3ccc(F)cc3)cc1)[C@@H]2CO` gave ERp5 block 2.
`C[C@@H]1CN([C@H](C)CO)C(=O)c2cc(NC(=O)C3CC3)ccc2O[C@@H]1CN(C)S(=O)(=O)c1ccc(F)cc1` gave PglD inh 2, ERp5 block 10 and ARNT TACC3 PPI 0.
For O=C(C1CC1)N1CC2(C1)[C@H](c1ccccc1)[C@@H](CO)N2S(=O)(=O)c1ccccc1 the results were ERp5 block 1.
Screening COc1ccc(N2CCN(C(=O)c3cn(C4CCCC4)c(=O)c4c3c3ccccc3n4C)CC2)cc1 returned PglD inh 5, ALR inh -14, ARNT TACC3 PPI 4, PDI turbidity 3 and CendR NRP1 mod 39*.
Screening OCCNc1cc(-n2nc(-c3ccccc3)cc2-c2ccccc2)ncn1 returned PglD inh 2, ALR inh 96*, ARNT TACC3 PPI -1, PDI turbidity 15 and CendR NRP1 mod -8.
`COc1cccc(C#Cc2cnc3c(c2)C(=O)N([C@@H](C)CO)C[C@H](C)[C@@H](CN(C)C(=O)C2CC2)O3)c1` gave PglD inh -1, ERp5 block 6 and ARNT TACC3 PPI -5.
`CCOc1ccc(-c2c(C(=O)N/N=C/c3sccc3C)nnn2-c2nonc2N)cc1` gave PglD inh 2, ALR inh 3, ERp5 block 0, ARNT TACC3 PPI 1, PDI turbidity 3 and CendR NRP1 mod 24*.
For CCC(=O)Nc1ccc2c(c1)C(=O)N(C)C[C@H](OC)[C@H](C)CN(C(=O)COC)[C@H](C)CO2 the results were PglD inh 2, ERp5 block -3 and ARNT TACC3 PPI -14.
Screening COc1ccc(OC)c(NC(=O)c2cc3c(=O)n4ccccc4nc3n2C)c1 returned PglD inh -1, ERp5 block 0, ARNT TACC3 PPI 3, PDI turbidity 0 and CendR NRP1 mod -6.
For COc1ccc(NC(=O)Nc2ccc(OC)cc2)cc1 the results were PglD inh 12, ALR inh -7, ARNT TACC3 PPI -7, PDI turbidity -11 and CendR NRP1 mod -6.
For O=C(O)c1cc(Nc2cc(Cl)c3nonc3c2[N+](=O)[O-])ccc1O the results were PglD inh 2, ALR inh 6, ERp5 block 0, ARNT TACC3 PPI 19, PDI turbidity -4 and CendR NRP1 mod 25*.

Screening data from PubChem BioAssay.
